Experimental data as given in PubChem BioAssay (Tox21).
Records with an inconclusive call do not appear. Active and inactive are the calls of the source. Unless noted, the call rests on the fitted dose curve; in most records, active means well fitted curve in the direction sought with a large enough effect in the repeat runs; inconclusive means weak or mixed curves; inactive means no such curve, though single readings can be large; an effect the other way counts as inactive or inconclusive. Non-standard residues stand in square brackets, D forms with d. Residues, ends and D or L forms follow the SMILES beside them. *: point of attachment. Sta = CC(C)C[C@H](N)[C@@H](O)CC(=O)O; Isovaleryl = CC(C)CC(=O)*

Experiments:
[1] = qHTS assay to identify small molecule agonists of the sonic hedgehog signaling (Shh) pathway - cell viability counter screen (AID 1259366); further: nearly all actives have a fitted effect of over 50% in size
Outline: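 Cytotoxicity counter screen run in the same wells as the Shh reporter assay. NIH/3T3 cells carrying a Gli1 response element–driven luciferase were treated with DMSO-dissolved compounds for 24hr, and live-cell protease activity was measured with CellTiter-Fluor.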

[2] = qHTS assay to identify small molecule antagonists of the sonic hedgehog signaling (Shh) pathway - cell viability counter screen (AID 1259367); further: nearly all actives have a fitted effect of over 55% in size
Outline: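 Fluorescence read-out (CellTiter-Fluor, 1 hr at 37C) taken after 23 hr compound treatment of 3T3 Gli1-Luc cells stimulated with conditioned medium. Cells were seeded at 2,000 per well and pre-incubated 4 hr.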

[3] = qHTS assay to identify small molecule agonists of the sonic hedgehog signaling (Shh) pathway (AID 1259368; calls by dose curve;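 further: NIH/3T3-derived 3T3Gli1-Luc cells carrying a stable Gli1-driven firefly luciferase reporter; series mostly up to about 92 µM; nearly all actives have a fitted effect of over 15% in size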)
Outline: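 Cells of a mouse NIH/3T3 clone stably expressing luciferase under the Gli1 transcriptional response element are exposed to test chemicals for 24 hr at 37 C. Pathway activation is detected as a rise in luminescence.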

[4] = qHTS assay to identify small molecule antagonists of the sonic hedgehog signaling (Shh) pathway (AID 1259369; calls by dose curve; further: nearly all actives have a fitted effect of over 45% in size)
Outline: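 Cells are plated and held 4hr at 37 C, compounds (DMSO) are pinned in, conditioned medium is added to stimulate the pathway, and after 24hr luciferase reagent is added for 30min before luminescence is read.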

[5] = qHTS assay to identify small molecule agonists of the androgen receptor (AR) signaling pathway in the presence of an antagonist - cell viability counter screen (AID 1259379);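 further: MDA-kb2 human breast cancer cells carrying an MMTV luciferase reporter; series mostly up to about 92 µM; nearly all actives have a fitted effect of over 25% in size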
Outline: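 Cytotoxicity is assessed by CellTiter-Fluor in MDA-kb2 cells carrying an MMTV-driven luciferase reporter. Cells receive 3.0uM nilutamide plus compounds at 15 concentrations and incubate 16 hr at 37C without CO2 before fluorescence reading.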

[6] = qHTS assay to identify small molecule agonists of the estrogen receptor beta (ER-beta) signaling pathway - cell viability counter screen (AID 1259380); further: nearly all actives have a fitted effect of over 30% in size
Outline: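 Cytotoxicity is measured in parallel with the reporter screen: after 16 hr compound exposure at 37C and a 2 hr LiveBLAzer step, CellTiter-Glo is added to the same ER-beta-UAS-bla HEK293T wells and luminescence read after 30 min.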

[7] = qHTS assay to identify small molecule antagonists of the estrogen receptor beta (ER-beta) signaling pathway - cell viability counter screen (AID 1259382); further: series mostly up to about 92 µM; nearly all actives have a fitted effect of over 55% in size
Outline: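 Cytotoxicity counter screen multiplexed with the beta-lactamase antagonist assay: GripTite HEK293T ER-beta-bla cells were treated 16 hr with test chemicals in the presence of 1nM 17-beta-estradiol, and viability was measured by CellTiter-Glo.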

[8] = target: Androgen receptor (Homo sapiens) (UniProt P10275); experiment: qHTS assay to identify small molecule agonists of the androgen receptor (AR) signaling pathway in the presence of an antagonist (AID 1259381; calls by dose curve; further: nearly all actives have a fitted effect of over 15% in size)
Chain of Androgen receptor (Homo sapiens) (P10275 whole entry, looked up): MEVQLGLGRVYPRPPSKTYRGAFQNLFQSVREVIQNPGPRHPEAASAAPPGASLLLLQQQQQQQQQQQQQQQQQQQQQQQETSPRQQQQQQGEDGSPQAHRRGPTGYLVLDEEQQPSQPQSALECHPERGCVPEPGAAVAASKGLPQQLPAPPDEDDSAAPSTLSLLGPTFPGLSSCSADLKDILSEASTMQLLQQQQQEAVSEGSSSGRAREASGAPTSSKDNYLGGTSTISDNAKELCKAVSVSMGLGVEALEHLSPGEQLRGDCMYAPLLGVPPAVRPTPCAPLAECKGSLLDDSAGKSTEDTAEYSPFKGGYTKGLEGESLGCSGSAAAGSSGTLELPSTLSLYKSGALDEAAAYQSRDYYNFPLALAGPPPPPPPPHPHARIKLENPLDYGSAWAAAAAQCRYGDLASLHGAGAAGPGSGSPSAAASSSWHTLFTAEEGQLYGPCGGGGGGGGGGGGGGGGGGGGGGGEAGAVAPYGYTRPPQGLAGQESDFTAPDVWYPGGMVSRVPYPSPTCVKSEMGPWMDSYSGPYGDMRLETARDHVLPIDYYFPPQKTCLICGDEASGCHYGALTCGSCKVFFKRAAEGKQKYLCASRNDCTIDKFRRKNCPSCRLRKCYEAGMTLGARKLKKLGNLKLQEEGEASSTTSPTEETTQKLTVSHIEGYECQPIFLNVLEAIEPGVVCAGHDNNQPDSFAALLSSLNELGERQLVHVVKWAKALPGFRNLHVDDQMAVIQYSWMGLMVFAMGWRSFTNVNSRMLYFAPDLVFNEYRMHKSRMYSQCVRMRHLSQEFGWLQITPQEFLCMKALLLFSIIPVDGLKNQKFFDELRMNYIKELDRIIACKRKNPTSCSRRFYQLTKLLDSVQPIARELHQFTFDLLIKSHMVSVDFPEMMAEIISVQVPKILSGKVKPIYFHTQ
Outline: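 Agonist-mode confirmation screen: human MDA-kb2 cells stably expressing luciferase under an MMTV promoter bearing AR and GR response elements, co-treated with 3.0uM nilutamide (final). Luminescence measured after 16hr compound incubation.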

[9] = target: Estrogen receptor beta (Homo sapiens) (UniProt Q92731); experiment: qHTS assay to identify small molecule antagonists of the estrogen receptor beta (ER-beta) signaling pathway (AID 1259378; active means well fitted inhibition curve with a large enough effect in the signal ratio in the repeat runs, not every such curve was filed as active; the % refers to the signal ratio)
Chain of Estrogen receptor beta (Homo sapiens) (Q92731 whole entry, looked up): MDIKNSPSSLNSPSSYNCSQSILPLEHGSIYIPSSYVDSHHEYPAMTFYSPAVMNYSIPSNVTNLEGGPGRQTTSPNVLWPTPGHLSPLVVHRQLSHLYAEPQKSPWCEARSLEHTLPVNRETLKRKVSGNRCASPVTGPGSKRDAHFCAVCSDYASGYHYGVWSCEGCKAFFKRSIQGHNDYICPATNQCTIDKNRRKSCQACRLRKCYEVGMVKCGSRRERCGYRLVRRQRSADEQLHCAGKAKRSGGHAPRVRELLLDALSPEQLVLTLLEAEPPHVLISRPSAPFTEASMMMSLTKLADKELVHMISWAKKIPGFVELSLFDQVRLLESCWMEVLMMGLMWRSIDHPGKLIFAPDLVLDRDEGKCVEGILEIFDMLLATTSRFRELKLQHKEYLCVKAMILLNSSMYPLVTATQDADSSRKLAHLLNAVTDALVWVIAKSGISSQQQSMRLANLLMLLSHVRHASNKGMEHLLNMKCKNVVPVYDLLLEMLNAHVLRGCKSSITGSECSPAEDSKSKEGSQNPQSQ
Outline: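 ER-beta-UAS-bla HEK293T cells in 2% charcoal-stripped FBS medium treated with compound plus 1nM final 17-beta-estradiol for 16 hr at 37C. Beta-lactamase reporter read by FRET substrate fluorescence after 2 hours at room temperature.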
On the % scale 0 is the no-effect control and ±100 the full control effect.

O=C(OOC(=O)c1ccccc1)c1ccccc1
inactive: outcome [1] | outcome [2] | outcome [3] | Potency [4] | outcome [5] | Potency [6] | outcome [7]

CC(O)CCCCn1c(=O)c2c(ncn2C)n(C)c1=O (stereo not drawn)
inactive: outcome [1] | outcome [2] | outcome [3] | Potency [4] | outcome [5] | Potency [6] | outcome [7]

Cc1ccc(O)c(C(=O)c2ccccc2)c1
inactive: outcome [1] | outcome [2] | outcome [3] | Potency [4] | outcome [5] | Potency [6] | outcome [8] | outcome [7]

NC[C@H]1O[C@H](O[C@H]2[C@H](O)[C@@H](O[C@H]3O[C@H](CO)[C@@H](O)[C@H](N)[C@H]3O)[C@H](N)C[C@@H]2N)[C@H](N)[C@@H](O)[C@@H]1O
inactive: viability change, negative = cytotoxic [1] 0.901% [at 19 µM] | viability change, negative = cytotoxic [2] 3.49% [at 19 µM] | activity change [3] 0.032% [at 18.9 µM] | activity change, negative = inhibition [4] 16.7% [at 19 µM] | activity change, negative = cytotoxicity [5] -5.29% [at 19 µM] | activity change, negative = cytotoxicity [6] 2.53% [at 19 µM] | activity change, negative = cytotoxicity [7] 7.91% [at 19 µM]

O=C(CCBr)N1CCN(C(=O)CCBr)CC1
inactive: outcome [1] | outcome [2] | outcome [3] | Potency [4] | outcome [5] | Potency [6] | outcome [7]

C=CCN1CCc2nc(N)sc2CC1
inactive: outcome [1] | outcome [2] | outcome [3] | Potency [4] | outcome [5] | Potency [6] | outcome [8] | outcome [7]

CC(C)CC(=O)N[C@H](C(=O)N[C@H](C(=O)N[C@@H](CC(C)C)[C@@H](O)CC(=O)N[C@@H](C)C(=O)N[C@@H](CC(C)C)[C@@H](O)CC(=O)O)C(C)C)C(C)C (Isovaleryl-VV[Sta]A[Sta]-OH)
inactive: outcome [1] | outcome [2] | outcome [3] | Potency [4] | outcome [5] | Potency [6] | outcome [7]

Cc1ccc(OC(=O)CC(C)C)cc1
inactive: outcome [1] | outcome [2] | outcome [3] | Potency [4] | outcome [5] | Potency [6] | outcome [7]

O=c1c(O)c(O)c1=O
inactive: outcome [1] | outcome [2] | outcome [3] | Potency [4] | outcome [5] | Potency [6] | outcome [7]

CC(=O)/C=C/C=C1/C2CCC(C2)C1(C)C (stereo not drawn)
inactive: outcome [1] | outcome [2] | outcome [3] | Potency [4] | outcome [5] | Potency [6] | outcome [8] | outcome [7]

CC(=O)Nc1ccc(OCCOCCOc2ccc(NC(C)=O)cc2)cc1
inactive: outcome [1] | outcome [2] | outcome [3] | Potency [4] | outcome [5] | Potency [6] | outcome [7]

CSC(=O)c1cccc2nnsc12
inactive: outcome [1] | outcome [2] | outcome [3] | Potency [4] | outcome [5] | Potency [6] | outcome [8] | outcome [7]

N=C(N)N
inactive: outcome [1] | outcome [2] | outcome [3] | Potency [4] | outcome [5] | Potency [6] | outcome [7]

Cc1cc2c(cc1CC(=O)c1sccc1S(=O)(=O)Nc1onc(C)c1Cl)OCO2
inactive: outcome [1] | outcome [2] | outcome [3] | Potency [4] | outcome [9] | outcome [5] | outcome [7]

N#Cc1ccccc1C#N
inactive: outcome [1] | outcome [2] | outcome [3] | Potency [4] | outcome [5] | Potency [6] | outcome [8] | outcome [7]

CC(C)(O)CCCC1=CCC(C=O)CC1 (stereo not drawn)
inactive: outcome [1] | outcome [2] | outcome [3] | Potency [4] | outcome [5] | Potency [6] | outcome [7]

COc1cc(NS(=O)(=O)c2ccc(N)cc2)ncn1
inactive: outcome [1] | outcome [2] | outcome [3] | Potency [4] | outcome [5] | Potency [6] | outcome [7]

CNCCc1ccccn1
inactive: outcome [1] | outcome [2] | outcome [3] | Potency [4] | outcome [5] | Potency [6] | outcome [7]

Clc1ccc2c(c1)Nc1ccccc1S2
inactive: outcome [1] | outcome [2] | outcome [3] | Potency [4] | outcome [5] | Potency [6] | outcome [8] | outcome [7]

CCOC(=O)[C@H](CCc1ccccc1)N[C@H]1CS[C@H](c2cccs2)CN(CC(=O)O)C1=O
inactive: outcome [1] | outcome [2] | outcome [3] | Potency [4] | outcome [5] | Potency [6] | outcome [8] | outcome [7]

N=C(N)N1CCc2ccccc2C1
inactive: viability change, negative = cytotoxic [1] 2.39% [at 8.39 µM] | viability change, negative = cytotoxic [2] 3.14% [at 8.39 µM] | activity change [3] 0.863% [at 8.39 µM] | activity change, negative = inhibition [4] 18.9% [at 8.39 µM] | activity change, negative = cytotoxicity [5] 0.84% [at 8.39 µM] | activity change, negative = cytotoxicity [6] 1.92% [at 8.39 µM] | activity change, negative = cytotoxicity [7] 8.18% [at 8.39 µM]

CC(=O)OC1CCC(C(C)(C)C)CC1 (stereo not drawn)
inactive: outcome [1] | outcome [2] | outcome [3] | Potency [4] | outcome [5] | Potency [6] | outcome [8] | outcome [7]

CCCCCCCOC(C)=O
inactive: outcome [1] | outcome [2] | outcome [3] | Potency [4] | outcome [5] | Potency [6] | outcome [7]

C[C@H]1COc2c(C3(N)CC3)c(F)cc3c(=O)c(C(=O)O)cn1c23
inactive: outcome [1] | outcome [2] | outcome [3] | Potency [4] | outcome [9] | outcome [5] | outcome [7]

Cc1ccc(Br)cc1
inactive: outcome [1] | outcome [2] | outcome [3] | Potency [4] | outcome [5] | Potency [6] | outcome [7]

COC(=O)C(c1ccccc1Cl)N1CCc2sccc2C1 (stereo not drawn)
inactive: outcome [1] | outcome [2] | outcome [3] | Potency [4] | outcome [5] | Potency [6] | outcome [7]

COC(=O)c1ccc(NC(C)=O)cc1OC
inactive: outcome [1] | outcome [2] | outcome [3] | Potency [4] | outcome [5] | Potency [6] | outcome [8] | outcome [7]
